The panel holds about 79,000 compounds, 15% with a hit somewhere; the sample as a whole holds those more often. Activity calls are given as the source filed them. Rule as the data show it: active = growth inhibition above about 70%; inactive = the rest.
Assays:
[1] = NCI Yeast Anticancer Drug Screen. Data for the rad52 strain (AID 147);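 also: 0% = growth of vehicle-treated control cultures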; conditions: S. cerevisiae rad52 mutant growth inhibition, hits give high values
Procedure, shortened: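 Compounds are applied to a genetically defined yeast strain lacking normal DNA damage repair, and inhibition of growth is expressed relative to cultures given vehicle only.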

[2] = NCI Yeast Anticancer Drug Screen. Data for the wt1 strain (AID 149);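 also: 0% = growth of vehicle-treated wt1 cultures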; conditions: S. cerevisiae wt1 strain (SPY 50644) growth inhibition, hits give high values
Procedure, shortened: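 Yeast wt1 strain exposed to compounds; growth inhibition measured relative to vehicle-treated controls.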

[3] = NCI Yeast Anticancer Drug Screen. Data for the rad50EPP+ strain (AID 151);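 also: 0% = growth of vehicle-treated control cultures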; conditions: S. cerevisiae rad50 mutant strain, hits give high values
Procedure, shortened: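 Compounds were applied to the rad50EPP+ yeast strain, which bears a defined DNA repair alteration, and growth inhibition was determined relative to vehicle-treated cultures.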

[4] = NCI Yeast Anticancer Drug Screen. Data for the mgt1 strain (AID 153); conditions: S. cerevisiae mgt1 mutant growth inhibition, hits give high values
Procedure, shortened: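 Strain: mgt1 yeast, one of a set carrying defined DNA damage repair or cell cycle control alterations. Compound-treated growth compared with vehicle.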

[5] = NCI Yeast Anticancer Drug Screen. Data for the rad50 strain (AID 155);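 also: 0% = growth of vehicle-only cultures of the same strain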; conditions: S. cerevisiae rad50 strain growth inhibition, hits give high values
Procedure, shortened: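 Yeast carrying a defined DNA repair defect were exposed to test compounds, and growth was compared with vehicle-treated controls to give percent inhibition.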

[6] = NCI Yeast Anticancer Drug Screen. Data for the mec2-1 strain (AID 157); conditions: S. cerevisiae mec2-1 strain, hits give high values
Procedure, shortened: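 Strain: mec2-1 (DNA repair/cell cycle alteration). Compound exposure, then growth measured; inhibition expressed relative to vehicle.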

[7] = NCI Yeast Anticancer Drug Screen. Data for the rad14 strain (AID 159);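 also: 0% = growth of vehicle-treated control cultures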; conditions: S. cerevisiae rad14 strain growth inhibition, hits give high values
Procedure, shortened: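 Yeast cells carrying a defined DNA-repair defect were exposed to compounds, and growth inhibition was calculated relative to vehicle-treated control cultures.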

[8] = NCI Yeast Anticancer Drug Screen. Data for the sgs1 mgt1 strain (AID 161);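 also: 0% = growth of cultures given vehicle only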; conditions: S. cerevisiae sgs1 mgt1 strain, hits give high values
Procedure, shortened: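 Mutant yeast exposed to compound; growth scored against vehicle-only wells.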

[9] = NCI Yeast Anticancer Drug Screen. Data for the CLN2oe strain (AID 163);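 also: 0% = growth of vehicle-only control cultures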; conditions: S. cerevisiae CLN2oe strain, hits give high values
Procedure, shortened: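 Growth of a genetically modified yeast strain is measured after compound exposure and compared with cultures given vehicle alone.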

[10] = NCI Yeast Anticancer Drug Screen. Data for the cln2 rad14 strain (AID 165);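 also: 0% = growth equal to vehicle treated cultures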; conditions: S. cerevisiae cln2 rad14 strain, hits give high values
Procedure, shortened: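 Compounds are applied to the cln2 rad14 yeast strain, and growth is then compared with that of vehicle-treated cultures to give inhibition.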

[11] = NCI Yeast Anticancer Drug Screen. Data for the bub3 strain (AID 167); conditions: S. cerevisiae bub3 mutant strain, hits give high values
Procedure, shortened: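 Compounds were applied to a genetically altered yeast strain carrying a cell-cycle control defect. Growth inhibition was scored against vehicle-treated controls.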

[12] = NCI Yeast Anticancer Drug Screen. Data for the wt2 strain (AID 169);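 also: 0% = growth of vehicle-treated yeast cultures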; conditions: S. cerevisiae wt2 strain growth inhibition, hits give high values
Procedure, shortened: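 This strain belongs to a panel of yeast strains with defined genetic alterations in DNA damage repair or cell cycle control. Compounds are applied, and growth inhibition is measured against vehicle-treated cultures.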

[13] = NCI Yeast Anticancer Drug Screen. Data for the mlh1 strain (AID 171);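 also: 0% = growth of vehicle-treated control cultures of the same strain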; conditions: S. cerevisiae mlh1 strain growth inhibition, hits give high values
Procedure, shortened: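 Growth of the mutant yeast strain after compound exposure, expressed as inhibition relative to vehicle-only controls.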

[14] = NCI Yeast Anticancer Drug Screen. Data for the sgs1 strain (AID 173);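 also: 0% = growth of vehicle-only control cultures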; conditions: S. cerevisiae sgs1 mutant, hits give high values
Procedure, shortened: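 Growth of a yeast strain bearing a defined genetic alteration is measured after compound treatment. Inhibition is expressed relative to vehicle-only controls.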

[15] = NCI Yeast Anticancer Drug Screen. Data for the mlh1 rad18 strain (AID 175); conditions: S. cerevisiae mlh1 rad18 strain growth inhibition, hits give high values
Procedure, shortened: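 Read-out is yeast growth inhibition, calculated against vehicle-only controls. The compound was applied to a strain engineered with DNA damage repair alterations.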

[16] = NCI Yeast Anticancer Drug Screen. Data for the rad18 strain (AID 177); conditions: S. cerevisiae rad18 mutant growth inhibition, hits give high values
Procedure, shortened: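 Growth of the mutant yeast strain after compound exposure, normalised to vehicle-only cultures.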

[17] = at 5.0 µM (retest, dose inferred, filed as 0.5)
[18] = at 50.0 µM (retest, dose inferred, filed as 5.0)

Measured: growth inhibition

O=C(/C=C\c1ccc(Cl)cc1Cl)c1cccs1
active: [8]; [18] 71% | [11]; [18] 85% | [15]; [18] 88% | [16]; at 33.0 µM 73% | [16]; at 100.0 µM 84%
inactive: [1]; at 1.2 µM -2% | [1]; at 3.7 µM -3% | [1]; at 11.0 µM 3% | [1]; at 33.0 µM 10% | [1]; at 100.0 µM 16% | [2]; at 1.2 µM -2% | [2]; at 3.7 µM 0% | [2]; at 11.0 µM -5% | [2]; at 33.0 µM -6% | [2]; at 100.0 µM -7% | [3]; at 1.2 µM 9% | [3]; at 3.7 µM 23% | [3]; at 11.0 µM 47% | [3]; at 33.0 µM 55% | [3]; at 100.0 µM 58% | [4]; at 1.2 µM -4% | [4]; at 3.7 µM -6% | [4]; at 11.0 µM -4% | [4]; at 33.0 µM 2% | [4]; at 100.0 µM 5% | [5]; at 1.2 µM -1% | [5]; at 3.7 µM -2% | [5]; [17] 0% | [5]; at 11.0 µM 0% | [5]; at 33.0 µM 0% | [5]; [18] 61% | [5]; at 50.0 µM -9.15% | [5]; at 100.0 µM 5% | [6]; at 1.2 µM -6% | [6]; at 3.7 µM -2% | [6]; [17] -10% | [6]; at 11.0 µM 1% | [6]; at 33.0 µM 10% | [6]; [18] 18% | [6]; at 50.0 µM -6.25% | [6]; at 100.0 µM 10% | [7]; at 1.2 µM -2% | [7]; at 3.7 µM 1% | [7]; at 11.0 µM 5% | [7]; at 33.0 µM 9% | [7]; at 100.0 µM 7% | [8]; [17] 0% | [8]; at 50.0 µM 10.2% | [9]; at 1.2 µM -9% | [9]; at 3.7 µM -21% | [9]; at 11.0 µM -17% | [9]; at 33.0 µM -14% | [9]; at 100.0 µM -18% | [10]; [17] 9% | [10]; [18] 27% | [10]; at 50.0 µM -29.9% | [11]; at 1.2 µM 10% | [11]; at 3.7 µM 22% | [11]; [17] 30% | [11]; at 11.0 µM 38% | [11]; at 33.0 µM 47% | [11]; at 50.0 µM 54.9% | [11]; at 100.0 µM 48% | [12]; at 1.2 µM -5% | [12]; at 3.7 µM -1% | [12]; at 11.0 µM -3% | [12]; at 33.0 µM 4% | [12]; at 100.0 µM 7% | [13]; at 1.2 µM -4% | [13]; at 3.7 µM 0% | [13]; at 11.0 µM 1% | [13]; at 33.0 µM 7% | [13]; at 100.0 µM 12% | [14]; at 1.2 µM 0% | [14]; at 3.7 µM 1% | [14]; at 11.0 µM 12% | [14]; at 33.0 µM 33% | [14]; at 100.0 µM 45% | [15]; [17] 27% | [15]; at 50.0 µM 1.1% | [16]; at 1.2 µM 3% | [16]; at 3.7 µM 6% | [16]; at 11.0 µM 29%

[O-][n+]1c2ccc(O)cc2nc2ccc(Br)cc21
active: [1]; at 33.0 µM 83% | [1]; at 100.0 µM 85% | [3]; at 33.0 µM 75% | [3]; at 100.0 µM 77% | [4]; at 33.0 µM 85% | [4]; at 100.0 µM 87% | [5]; at 33.0 µM 87% | [5]; [18] 96% | [5]; at 50.0 µM 88.5% | [5]; at 100.0 µM 87% | [6]; [18] 81% | [6]; at 50.0 µM 78.8% | [7]; at 100.0 µM 81% | [8]; [18] 86% | [10]; [18] 88% | [11]; at 33.0 µM 78% | [11]; [18] 74% | [11]; at 50.0 µM 84% | [11]; at 100.0 µM 70% | [12]; at 100.0 µM 80% | [13]; at 33.0 µM 75% | [13]; at 100.0 µM 84% | [14]; at 33.0 µM 74% | [14]; at 100.0 µM 84% | [15]; [18] 93% | [15]; at 50.0 µM 92.2% | [16]; at 33.0 µM 90% | [16]; at 100.0 µM 90%
inactive: [1]; at 1.2 µM 1% | [1]; at 3.7 µM 16% | [1]; at 11.0 µM 42% | [2]; at 1.2 µM 1% | [2]; at 3.7 µM 14% | [2]; at 11.0 µM 22% | [2]; at 33.0 µM 45% | [2]; at 100.0 µM 67% | [3]; at 1.2 µM 6% | [3]; at 3.7 µM 20% | [3]; at 11.0 µM 55% | [4]; at 1.2 µM 4% | [4]; at 3.7 µM 21% | [4]; at 11.0 µM 46% | [5]; at 1.2 µM 2% | [5]; at 3.7 µM 18% | [5]; [17] 36% | [5]; at 11.0 µM 56% | [6]; at 1.2 µM -1% | [6]; at 3.7 µM 12% | [6]; [17] 2% | [6]; at 11.0 µM 25% | [6]; at 33.0 µM 49% | [6]; at 100.0 µM 61% | [7]; at 1.2 µM 2% | [7]; at 3.7 µM 7% | [7]; at 11.0 µM 29% | [7]; at 33.0 µM 67% | [8]; [17] 30% | [8]; at 50.0 µM 65% | [9]; at 1.2 µM 14% | [9]; at 3.7 µM 21% | [9]; at 11.0 µM 40% | [9]; at 33.0 µM 54% | [9]; at 100.0 µM 64% | [10]; [17] 16% | [10]; at 50.0 µM 49% | [11]; at 1.2 µM 5% | [11]; at 3.7 µM 16% | [11]; [17] 32% | [11]; at 11.0 µM 41% | [12]; at 1.2 µM 3% | [12]; at 3.7 µM -40% | [12]; at 11.0 µM 25% | [12]; at 33.0 µM 60% | [13]; at 1.2 µM 2% | [13]; at 3.7 µM 15% | [13]; at 11.0 µM 29% | [14]; at 1.2 µM 4% | [14]; at 3.7 µM 8% | [14]; at 11.0 µM 28% | [15]; [17] 50% | [16]; at 1.2 µM 5% | [16]; at 3.7 µM 21% | [16]; at 11.0 µM 57%

— PubChem BioAssay (NCI)
